The supplement of paper PMC6992640
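Also: PDX cells carrying CMV promoter-driven luciferase, viability read as total photon flux per second by IVIS imaging following D-luciferin, vehicle control 0.1% DMSO.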

What follows are molecules tested on HCI11 (cells of an ER-positive luminal breast cancer xenograft) (assay: cell viability (% of vehicle); higher = less cytotoxic). Conditions: 10 µM; 72 h.
Work on `Cc1ccc(-n2[nH]c(C)c(NN=C3C=CC=C(c4cccc(C(=O)O)c4)C3=O)c2=O)cc1C` [Eltrombopag] yielded a cell viability of 60.9. `Oc1c(Cl)cc(Cl)c2cccnc12` [Chloroxine] showed a cell viability of 69.7. `CCN(CC)CCCC(C)Nc1ccnc2cc(Cl)ccc12.O=P(O)(O)O.O=P(O)(O)O` (stereo unspecified) [Chloroquine diphosphate] showed a cell viability of 88.4. In the case of `COC(=O)NC(C(=O)NC(Cc1ccccc1)C(O)CN(Cc1ccc(-c2ccccn2)cc1)NC(=O)C(NC(=O)OC)C(C)(C)C)C(C)(C)C` (stereo unspecified) [Atazanavir], the cell viability is reported as 74.5. `COc1cc2nccc(Oc3ccc(NC(=O)C4(C(=O)Nc5ccc(F)cc5)CC4)cc3)c2cc1OC.O=C(O)CC(O)C(=O)O` [Cabozantinib malate (XL184)] gave a cell viability of 44. `O=C(C=Cn1cnc(-c2cc(C(F)(F)F)cc(C(F)(F)F)c2)n1)NNc1cnccn1` showed a cell viability of 92.7. `Nc1ccn(C2OC(CO)C(O)C2O)c(=O)n1` (stereo unspecified) [Cytarabine] was tested, and the cell viability was 136. Work on `CO[C@H]1/C=C/O[C@@]2(C)Oc3c(C)c(O)c4c(O)c(c(/C=N/N5CCN(C6CCCC6)CC5)c(O)c4c3C2=O)NC(=O)/C(C)=C\C=C\[C@H](C)[C@H](O)[C@@H](C)[C@@H](O)[C@@H](C)[C@H](OC(C)=O)[C@@H]1C` [Rifapentine] yielded a cell viability of 104. In the case of `CS(=O)(=O)O.Cc1c(O)cccc1C(=O)NC(CSc1ccccc1)C(O)CN1CC2CCCCC2CC1C(=O)NC(C)(C)C` (stereo unspecified) [Nelfinavir Mesylate], the cell viability is reported as 104. For `CCN(CC)CCNC(=O)c1c(C)[nH]c(C=C2C(=O)Nc3ccc(F)cc32)c1C.O=C(O)CC(O)C(=O)O` [Sunitinib malate], the cell viability was 111. Molecule `N.N.O=C([O-])C1(C(=O)[O-])CCC1.[Pt+2]` [Carboplatin] has a cell viability of 86.4. For `CC(NCCCc1cccc(C(F)(F)F)c1)c1cccc2ccccc12.Cl` (stereo unspecified) [Cinacalcet HCl], the cell viability was 64.8. With `COC(=O)c1ccc2c(c1)NC(=O)C2=C(Nc1ccc(N(C)C(=O)CN2CCN(C)CC2)cc1)c1ccccc1` [Nintedanib (BIBF 1120)] the cell viability was 59. Molecule `COc1cc(C(=O)NS(=O)(=O)c2ccccc2C)ccc1Cc1cn(C)c2ccc(NC(=O)OC3CCCC3)cc12` [Zafirlukast] has a cell viability of 86.4. `CCC(=C(c1ccccc1)c1ccc(OCCN(C)C)cc1)c1ccccc1.O=C(O)CC(O)(CC(=O)O)C(=O)O` [Tamoxifen Citrate] showed a cell viability of 96.5. `CCCCc1oc2ccc(NS(C)(=O)=O)cc2c1C(=O)c1ccc(OCCCN(CCCC)CCCC)cc1.Cl` [Dronedarone HCl] gave a cell viability of 66.1. With `CC(C)CC(NC(=O)CNC(=O)c1cc(Cl)ccc1Cl)B(O)O` (stereo unspecified) the cell viability was 174. For `COC(=O)C1=C(C)NC(C)=C(C(=O)OCCN(C)Cc2ccccc2)C1c1cccc([N+](=O)[O-])c1.Cl` (stereo unspecified) [Nicardipine HCl], the cell viability was 65.4. `CCOc1cc2ncc(C#N)c(Nc3ccc(F)c(Cl)c3)c2cc1NC(=O)C=CCN(C)C` [Pelitinib (EKB-569)] gave a cell viability of 37.7. `CCOC(=O)c1c(CSc2ccccc2)n(C)c2cc(Br)c(O)c(CN(C)C)c12.Cl` [Arbidol HCl] showed a cell viability of 114. `CN(C)CCOc1ccc(C(=C(CCCl)c2ccccc2)c2ccccc2)cc1.O=C(O)CC(O)(CC(=O)O)C(=O)O` [Toremifene Citrate] gave a cell viability of 86.8. `CN(C)c1ccc(O)c2c1CC1CC3C(N(C)C)C(=O)C(C(N)=O)=C(O)C3(O)C(=O)C1=C2O.Cl` (stereo unspecified) [Minocycline HCl] showed a cell viability of 52.6. With `CC(Oc1cc(-c2cnn(C3CCNCC3)c2)cnc1N)c1c(Cl)ccc(F)c1Cl` [(R)-Crizotinib] the cell viability was 89.6. Molecule `CC(C)(C)NC(=O)C1CC2CCCCC2CN1CC(O)C(Cc1ccccc1)NC(=O)C(CC(N)=O)NC(=O)c1ccc2ccccc2n1.CS(=O)(=O)O` (stereo unspecified) [Saquinavir mesylate] has a cell viability of 95.3. For `O=C1C=CC=CC1=C1NC(=C2C=CC=CC2=O)N(c2ccc(C(=O)O)cc2)N1` [Deferasirox], the cell viability was 107. Work on `Cl.OC(c1cc(C(F)(F)F)nc2c(C(F)(F)F)cccc12)C1CCCCN1` (stereo unspecified) [Mefloquine hydrochloride] yielded a cell viability of 51.4.
